# Results as given in PubChem BioAssay AID1851 (National Center for Advancing Translational Sciences (NCATS), 2009).
# Several values for one entry are separate records, joined by “and”; a condition that tells them apart may be missing. Equal values may be shown once. Out of some 16,000 compounds screened, about 5,800 (36%) were called active. Not shown: some 23% with an inconclusive outcome. Calls follow the shape of the dose curve; as a rule, active = well fitted curve in the direction sought with a large enough effect; inconclusive = small, poorly fitted or top-dose-only effect, or effect the other way; inactive = no such curve, though single readings can be large or run the other way. The list shows a part of the results. Where a structure was tested more than once in an assay, its records may differ in their call.
# Target: Cytochrome P450 2C19 (Homo sapiens) (UniProt P33261)
# Experiment: Cytochrome panel assay with activity outcomes
# Settings: recombinant CYP, pro-luciferin dealkylation, luminescence, p450-cyp2c19; series mostly up to 57.1 µM
# % is scaled to controls: 0 for no effect and ±100 for the full control effect.
# Cytochrome P450 2C19 (Homo sapiens), sequence (P33261 whole entry, looked up): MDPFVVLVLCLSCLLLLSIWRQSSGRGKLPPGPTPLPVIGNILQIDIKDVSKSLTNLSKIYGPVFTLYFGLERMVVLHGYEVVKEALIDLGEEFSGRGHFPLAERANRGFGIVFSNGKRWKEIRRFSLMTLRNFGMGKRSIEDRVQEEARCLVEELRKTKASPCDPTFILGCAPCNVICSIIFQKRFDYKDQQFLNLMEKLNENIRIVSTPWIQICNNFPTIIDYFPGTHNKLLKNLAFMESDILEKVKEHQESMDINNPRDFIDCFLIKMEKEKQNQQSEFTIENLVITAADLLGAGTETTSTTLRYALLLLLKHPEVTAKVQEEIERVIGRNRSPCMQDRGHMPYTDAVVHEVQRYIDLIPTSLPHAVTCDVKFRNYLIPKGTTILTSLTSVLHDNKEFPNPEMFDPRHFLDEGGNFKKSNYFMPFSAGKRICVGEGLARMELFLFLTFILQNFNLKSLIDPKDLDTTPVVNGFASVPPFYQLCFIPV
SMILES,"activity, negative = inhibition",AC50
COc1ccccc1CNC(=O)CCN1C(=O)COc2ccc(C)cc21,–,3.16 µM (active)
Cc1c(-n2cc(C(=O)c3cc(Cl)ccc3O)cc(C#N)c2=O)c(=O)n(-c2ccccc2)n1C,–,inactive
CC(=O)NN1C(=O)c2ccc(Oc3ccc([N+](=O)[O-])cc3)cc2C1=O,–,inactive
CCON=C1C(C)(C)C(C)(C)C(C)(C)C1(C)C,-8.06% [at 11.4 µM] (inactive),–
O=C(/C=C/c1ccco1)Nc1ccc(Oc2ccccc2)cc1,–,5.01 µM (active)
CC(C)[C@H](N)c1nnc(SC/C=C/c2ccccc2)o1,–,2 µM (active)
O=C1c2ccccc2C(=O)N1CC(=O)N1c2ccccc2CCc2ccccc21,–,1.41 µM (active)
O=S(=O)(c1ccccc1)N1CCC2(CCN(C(c3ccccc3)c3ccccc3)CC2)CC1,–,inactive
O=C1c2cccc3c(Nc4ccccc4Cl)c([N+](=O)[O-])cc(c23)C(=O)N1CCO,–,3.98 µM (active)
Cc1cc2cc3c(cc2nc1SCC(=O)Nc1c(C)cccc1C)CCC3,–,3.55 µM (active)
CCN(CC)C(=O)c1cc2cc([N+](=O)[O-])ccc2s1,–,15.8 µM (active)
COCCn1c(=O)c(-c2cn(C)c3ccccc23)nc2cnc(Oc3cccc(Cl)c3)nc21,–,inactive
Cc1ccc(-c2csc(N/N=C/c3ccco3)n2)cc1,–,7.94 µM (active)
CC(C)(C)NC(=O)Cn1cnc([N+](=O)[O-])n1,–,inactive
Fc1ccccc1NC(=S)NCCc1ccccc1,–,3.16 µM (active)
COc1ccc(C2C(C#N)=C(N)N(Nc3ccccc3)C3=C2C(=O)CC(C)(C)C3)cc1C (stereo unspecified),–,2.24 µM (active)
Cc1ccc(OCCCn2c(=O)sc3ccccc32)cc1,–,0.708 µM (active)
CC(C)CC(=O)N1CCC(O)(CS(=O)(=O)Cc2ccc(Cl)cc2)CC1,–,inactive
COc1ccc(NC(=O)N2CC3(CCN(C(=O)c4cccn4C)CC3)C2)cc1,–,inactive
CCN1C(=O)[C@H]2[C@H]3[C@H](O)[C@H](O)C/C(=N/O[C@@H](C)c4cc(-c5c(C)cc(C)cc5C)no4)[C@@H]3CC[C@@H]2C1=O,-26.1% [at 11.4 µM] (inactive),–
COc1cccc(Nc2nc(-c3ccc(O)cc3)cs2)c1,–,2.51 µM (active)
O=S(=O)(O)c1ccc(N=Nc2ccccc2)cc1,6.93% [at 11.4 µM] (inactive),–
COC(=O)N1CC(=O)N(OC)C1c1ccc(Cl)cc1Cl (stereo unspecified),–,5.62 µM (active)

SMILES,"activity, negative = inhibition",AC50
CCN1CCc2nc(NC(=O)c3ccc4c(c3)OCCO4)sc2C1,–,15.8 µM (active)
C[C@@H]1/C=C\CC(=O)OC[C@H]2O[C@@H](C=C[C@@H]2O)[C@H](C)/C=C\CC(=O)OC1,-20.4% [at 11.4 µM] (inactive),–
CCc1cc2c(nc1CC)CCN(CC/C(C)=N/OC[C@@H](C)[C@H](OCc1ccccc1)C(C)C)C2,-15.6% [at 11.4 µM] (inactive),–
O=C(c1ccc([N+](=O)[O-])cc1)[C@@H](Br)[C@@H](Br)c1ccnc2ccccc12,–,1.26 µM (active)
Cc1cc(=O)c2ccccc2[nH]1,–,inactive
CSc1nncc(/C(C)=N\Nc2ccccc2)n1,–,5.01 µM (active)
CC(C)CN1CCCC2(CCN(C(=O)c3cccn3C)CC2)C1,–,inactive
NS(=O)(=O)c1cc2c(cc1Cl)N[C@@H](CC1CCCC1)NS2(=O)=O,-18.8% [at 25.6 µM] (inactive),–
O=C1CC(N2CCN(CCc3ccccn3)CC2)C(=O)N1c1ccc(Cl)cc1 (stereo unspecified),–,8.91 µM (active)
CO[C@H]1[C@H](O[C@H]2O[C@@H](C)[C@@H](O[C@@H]3C[C@](C)(O)[C@H](OC(=O)CC(C)C)[C@H](C)O3)[C@@H](N(C)C)[C@@H]2O)[C@@H](CC=O)C[C@@H](C)[C@@H](O)/C=C\C=C/C[C@@H](C)OC(=O)C[C@H]1OC(C)=O,–,inactive
CC(=O)N1CCC[C@@]2(CCN(Cc3nccs3)C2)C1,–,inactive
Cn1c(=O)[nH]c(=O)c2c1nc(CN(Cc1ccccc1)Cc1ccccc1)n2CCN1CCOCC1,–,14.1 µM (active)
Cc1cc(OCCn2cc(/C(N)=N/O)c3ccccc32)ccc1Cl,–,0.708 µM (active)
Cc1nc2c(c(-c3ccccc3)c1C#N)C(=O)c1ccccc1-2,–,1 µM (active)
O=C(Cc1ccc(Br)cc1)OCC(=O)c1ccc2c(c1)OCCO2,–,15.8 µM (active)
C[C@@H](c1ccccc1)N1C(=O)[C@H]2[C@H]3[C@H](O)[C@H](O)C/C(=N/OCc4ccccc4)[C@@H]3CC[C@@H]2C1=O,-24.2% [at 11.4 µM] (inactive),–
O=C(c1ccco1)N1CCC2(CCCN(Cc3ccccc3)C2)CC1,–,inactive
CCCN[C@@H](C)C(=O)Nc1ccccc1C,–,inactive
Cn1nc(C(F)(F)F)c(/C=N/OC(=O)c2ccccc2Cl)c1SCc1ccc(Cl)cc1,–,0.355 µM (active)
O=C(O)/C=C/C(=O)Nc1ccccc1-c1ccccc1,–,inactive
Cc1ccc(-c2noc(CN3CCN(C(c4ccccc4)c4ccccc4)CC3)n2)cc1,–,17.8 µM (active)
CC(=O)NCCNc1ncnc2ccc(-c3ccc(C(=O)N(C)C)cc3)cc12,–,inactive
COc1cc(C(=O)OCC(=O)Nc2cc(C)on2)cc(OC)c1OC,–,inactive

SMILES,"activity, negative = inhibition",AC50
CN(C)CCC[C@@]1(c2ccc(F)cc2)OCc2cc(C#N)ccc21,–,inactive and 3.16 µM (active)
c1ccc(CNc2nc(-c3ccc4c(c3)OCO4)nc3ccccc23)cc1,–,10 µM (active)
CCOC(=O)N1CCN(C(=O)CSCc2nc(-c3ccccc3F)oc2C)CC1,–,31.6 µM (active)
CC(=O)Nc1ccc(NC(=O)CSc2nnc(-c3ccccc3)n2Cc2ccc3c(c2)OCO3)cc1,–,3.55 µM (active)
O=C(CCN1CCN(c2ccccc2F)CC1)Nc1ccccc1F,–,4.47 µM (active)
O=C(NNS(=O)(=O)c1ccccc1)c1cccnc1,9.95% [at 11.4 µM] (inactive),–
Cc1ccc(=O)n(-c2ccccc2)c1,–,inactive
O=C(N/N=C\c1ccc(Sc2ccccn2)o1)c1cccc(Br)c1,–,2.51 µM (active)
COc1ccc(-n2c(=O)c(-c3ccc(Cl)cc3)nc3cnc(N4CCOCC4)nc32)cc1,–,25.1 µM (active)
CCCC1(C(=O)OC)C=C2C(=C(C)C(=O)C2C)CN1 (stereo unspecified),–,inactive
OCCCNc1ncnc2[nH]ncc12,36.5% [at 11.4 µM] (inactive),–
N#Cc1cccc(-c2nc3cnc(Oc4cccc(Cl)c4)nc3n(C3CC3)c2=O)c1,–,inactive
CCCCCC(=O)N1CCCC(c2nc(-c3ccc(OC)cc3)no2)C1 (stereo unspecified),–,7.08 µM (active)
COc1cccc(Cn2c(=O)c(-c3cccs3)nc3cnc(Nc4cccc(OC)c4)nc32)c1,–,inactive
CCn1c2ccccc2c2cc(NC(=O)C(C)Oc3ccc(OC)cc3)ccc21 (stereo unspecified),–,0.398 µM (active)
O=C(O)[C@H]1CCCN(CCC=C(c2ccccc2)c2ccccc2)C1,–,inactive
O=C(N/N=C/C=C/c1ccc([N+](=O)[O-])cc1)c1cccs1,–,inactive
Cc1ccc2nc(SCC(=O)NCc3cccs3)c(C#N)cc2c1,–,inactive
Clc1ccc(Cl)c(Nc2ccnc(SCc3ccccc3)n2)c1,–,5.01 µM (active)
COCC(=O)N1CCC2(CCCN(Cc3ccccc3)C2)CC1,–,inactive
C[N+]1(C)CCC(=C(c2ccccc2)c2ccccc2)CC1,3.56% [at 25.6 µM] (inactive),–
COc1ccc(C2=NOC(C(=O)NCCN3CCOCC3)C2)cc1 (stereo unspecified),–,inactive
CO[C@]1(NC(=O)Cc2cccs2)C(=O)N2C(C(=O)O)=C(COC(N)=O)CS[C@H]21,–,inactive

SMILES,"activity, negative = inhibition",AC50
CCN(CC)S(=O)(=O)c1ccc(NC(=O)COC(=O)c2ccc(Br)o2)cc1,–,11.2 µM (active)
COC(=O)C1=C(NC(=O)c2cccc(OC)c2)CCS1,–,14.1 µM (active)
Cc1c(Cl)c([N+](=O)[O-])nn1Cc1ccc(C(=O)N/N=C\c2cc(Cl)ccc2O)o1,–,1.78 µM (active)
O=C(O)/C=C\c1ccc(O)c(O)c1,–,inactive
CCCCN1CCCC[C@H]1C(=O)Nc1c(C)cccc1C,–,inactive
Cn1c(SCc2nc3ccccc3n2CCO)nc2ccccc21,–,6.31 µM (active)
Nc1[nH]nc2nc3ccccc3nc12,–,0.631 µM (active)
CO[C@@H]1COC(=O)[C@H](CCSC)NC(=O)C/C=C\[C@@H](C)COC(=O)[C@@H]2CCCN2C(=O)C/C=C\[C@H]1C,43.9% [at 11.4 µM] (inactive),–
CCCC[C@@H]1C[C@H]1C(NC(=O)c1cccnc1)c1ccc(Cl)cc1 (stereo partly specified),–,2 µM (active)
CC(=O)OC[C@@H]1O[C@H](C/C=N\O[C@@H](C)CN2CCCCc3nc(C)c(C)cc32)C=C[C@@H]1OC(C)=O,34.1% [at 11.4 µM] (inactive),–
COc1c(F)c(F)c(C(=O)O)c(Nc2ccc(C)cc2)c1F,–,inactive
COc1ccccc1CNCC(O)(c1ccc(Cl)cc1)c1ccc(Cl)cc1,–,2.82 µM (active)
COc1ccc(C(=O)CN(C(=O)c2ccc(Cl)cc2)N2C(=O)c3ccccc3C2=O)cc1,–,4.47 µM (active)
CC(C)NC[C@H](O)c1cc(O)cc(O)c1,–,inactive
N#Cc1cc(-c2ccccc2)cnc1Sc1ccc(Cl)cc1,–,4.47 µM (active)
Cc1ccc(-c2cc(C(=O)NCc3ccco3)c3ccccc3n2)s1,–,3.98 µM (active)
CCN(CC)c1ccc(NC(=O)CN2CCN(c3ccccc3F)CC2)cc1,–,14.1 µM (active)
Cc1nnc(NC(=O)c2cccc(NC(=O)C(C)C)c2)s1,–,inactive
O=C(ON=C1CCN(S(=O)(=O)c2ccccc2)CC1)c1ccccc1,–,inactive
O=c1cnc2cnc(Nc3ccccc3)nc2n1Cc1cccs1,–,inactive
OC[C@@H]1O[C@@H](n2cnc3c(N[C@H]4CCC[C@@H]4O)ncnc32)[C@H](O)[C@H]1O,–,inactive
C=CCN=C1CC(C)(C)CC(=O)/C1=C(/O)CCC(=O)OC,–,14.1 µM (active)
